For part of these data: Potency and affinity values are given separately. The source made the active and inactive calls. A call without a number means that no potency is given here. Unless noted, no rule for the calls is given here.
What was measured:
[1] = molecular target: Cell division control protein 42 homolog (Homo sapiens) (UniProt P60953); experiment: activated mutant Cdc42 GTP-binding inhibitors, dose response, biochemical, multiplex bead flow cytometry, Bodipy-FL-GTP (AID 1333;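 active = fitted half-maximal concentration within the tested dose range, moderate curve steepness, a statistically real signal drop, and little compound fluorescence or tag-binding interference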)
Chain of Cell division control protein 42 homolog (Homo sapiens) (P60953 whole entry, looked up): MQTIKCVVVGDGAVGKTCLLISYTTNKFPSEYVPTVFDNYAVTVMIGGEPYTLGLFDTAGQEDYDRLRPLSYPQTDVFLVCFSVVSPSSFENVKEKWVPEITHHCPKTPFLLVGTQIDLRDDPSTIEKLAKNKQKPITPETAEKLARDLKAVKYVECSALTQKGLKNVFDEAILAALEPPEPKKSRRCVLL

[2] = molecular target: Cell division control protein 42 homolog (Homo sapiens) (UniProt P60953); experiment: wildtype Cdc42 GTP-binding inhibitors, dose response, biochemical, multiplex bead flow cytometry, Bodipy-FL-GTP (AID 1334;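 active = fitted half-maximal concentration within the tested range, moderate curve steepness, significant signal drop, and little compound fluorescence or bead-linkage interference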); settings: bead-based flow cytometry, Bodipy-FL-GTP binding to GST-Cdc42; at 100 µM (top of the series) unless noted
[3] = molecular target: GTPase HRas (Homo sapiens) (UniProt P01112); experiment: inhibitors of GTP binding to wildtype Ras, dose response, biochemical, multiplex bead flow cytometry (AID 1335;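 active = fitted half-maximal concentration within 10 nM to 100 µM, steepness 0.5 to 2, significant signal drop, low assay interference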); settings: bead-based flow cytometry, Bodipy-GTP binding to GST-Ras; at 100 µM (top of the series) unless noted
Chain of GTPase HRas (Homo sapiens) (P01112 whole entry, looked up): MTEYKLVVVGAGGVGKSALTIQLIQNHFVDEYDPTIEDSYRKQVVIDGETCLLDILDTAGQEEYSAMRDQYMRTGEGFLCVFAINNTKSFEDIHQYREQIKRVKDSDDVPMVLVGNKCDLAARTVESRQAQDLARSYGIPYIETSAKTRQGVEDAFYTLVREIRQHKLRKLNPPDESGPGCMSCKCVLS

[4] = test system: Ras-related protein Rab-7a (dog), GTP binding; experiment: Rab7 GTP binding inhibitors, potency, dose response, biochemical, wildtype, multiplex bead flow cytometry (AID 1336)
[5] = molecular target: Ras-related C3 botulinum toxin substrate 1 (Homo sapiens) (UniProt P63000); experiment: wildtype Rac1 GTP binding inhibitors, dose response, biochemical, multiplex bead flow cytometry (AID 1340;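 active = dose curve with midpoint inside tested range, moderate steepness, plateau gap beyond fit error, low compound glow and bead-link interference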); settings: GST-Rac1 beads, Bodipy-FL-GTP binding; at 100 µM (top of the series) unless noted
[6] = molecular target: GTPase HRas (Homo sapiens) (UniProt P01112); experiment: activated Ras mutant GTP binding inhibitors, dose response, biochemical, multiplex bead flow cytometry (AID 1341;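 active = dose-response curve with midpoint inside the tested range, moderate steepness, significant amplitude and little compound fluorescence or bead-attachment interference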;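 also: GST-tagged constitutively activated Ras mutant immobilized on beads and multiplexed with other GTPases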)

Row | Structure (SMILES) | outcome [1] | fluorescence, percent of control (lower = inhibition) [2] | GTP binding, percent of control [3] | outcome [4] | GTP binding signal, raw median fluorescence (lower = inhibition) (MCF (arbitrary fluorescence units)) [5] | outcome [6]
1 | COc1cccc(-n2nc3c(=S)[nH]nc(C)c3c2C)c1 | inactive | 50.1% | 63.5% | inactive | 199 | inactive
2 | Cc1ccc(C2C(C#N)C(C#N)N3CCCN23)cc1 (stereo not given) | inactive | 99.2% | 156% | inactive | 200 | inactive
3 | CCc1ccccc1NCc1sc(C(=O)O)cc1C | inactive | 61.1% | 87.1% | inactive | 31.9 | inactive
4 | COc1ccc(/C=N/NC(=O)c2cccnc2)cc1Cn1nc([N+](=O)[O-])c(Br)c1C | inactive | 31.2% | 67% | inactive | 153 | inactive
5 | Cc1cc2ccccn2c1C(=O)c1cccc([N+](=O)[O-])c1 | inactive | 34% | 81.2% | inactive | 250 | inactive
6 | COc1cc2c3nnc(-c4ccc(F)cc4)c-3cn(Cc3cccc(F)c3)c2cc1OC | inactive | 38.2% | 86.4% | inactive | 293 | inactive
7 | COc1ccccc1C(=O)Nc1nc(-c2ccc3c(c2)OCCO3)cs1 | inactive | 28.6% | 77% | inactive | 216 | inactive
8 | COc1cc(/C=C2\SC(=Nc3ccc(O)cc3)NC2=O)cc(OC)c1O | inactive | 36.9% | 79.8% | inactive | 267 | inactive
9 | COc1ccc2nc(/C(C#N)=C\c3ccc(C(=O)O)cc3)[nH]c2c1 | inactive | 31.4% | 72.6% | inactive | 189 | inactive
10 | COc1cc2[nH]c(=S)nc(NCCc3ccc(C)cc3)c2cc1OC | inactive | 26.6% | 59.9% | inactive | 125 | inactive
11 | Cc1ccc(S(=O)(=O)N2CC3(C)CN(S(=O)(=O)c4ccc(C)cc4)CC(C)(C2)C3O)cc1 (stereo not given) | inactive | 50% | 61.9% | inactive | 204 | inactive
12 | O=C(COc1ccccc1[N+](=O)[O-])Nc1cc(Cl)ccc1C(=O)O | inactive | 32.7% | 75.6% | inactive | 215 | inactive
13 | COc1ccc(CNc2nc3c(c(=O)n(Cc4ccc(Cl)cc4)c(=O)n3C)n2C)cc1 | inactive | 29.3% | 80.3% | inactive | 228 | inactive
14 | Cc1cccc(OCC(=O)N/N=C/c2ccc3c(c2)OCO3)c1 | inactive | 34.8% | 89.5% | inactive | 256 | inactive
15 | CC(=O)N1C(=O)/C(=C2\SC(=S)N(NC(=O)c3ccc(O)cc3)C2=O)c2ccccc21 | inactive | 31.6% | 70.8% | inactive | 155 | inactive
16 | Cc1c(C(=O)N/N=C/c2ccc(O)c(Br)c2)sc(N)c1C#N | inactive | 27.1% | 64.7% | inactive | 151 | inactive
17 | COC(=O)c1cccc(NC(=O)c2nn(C)c(=O)c3ccccc23)c1 | inactive | 42.8% | 155% | inactive | 179 | inactive
18 | COc1ccc(/C=C2\N=C(SC)SC2=O)cc1OC | inactive | 86.4% | 150% | inactive | 186 | inactive
19 | O=C(COC(=O)/C=C/c1ccc(Cl)cc1)Nc1ccc2c(c1)OCCO2 | inactive | 40.2% | 59.5% | inactive | 162 | inactive
20 | Cc1ccc(Sc2nnc(-c3ccccc3)cc2C#N)cc1 | inactive | 104% | 178% | inactive | 185 | inactive

Row | Structure (SMILES) | outcome [1] | fluorescence, percent of control (lower = inhibition) [2] | GTP binding, percent of control [3] | outcome [4] | GTP binding signal, raw median fluorescence (lower = inhibition) (MCF (arbitrary fluorescence units)) [5] | outcome [6]
21 | CC(C)(C)NC(=O)CCN(/N=C/c1ccc([N+](=O)[O-])o1)C1=NS(=O)(=O)c2ccccc21 | inactive | 23.6% | 33.1% | inactive | 86.3 | inactive
22 | CCOc1ccc2ccccc2c1/C=N/n1cncn1 | inactive | 86.7% | 156% | inactive | 179 | inactive
23 | COc1cccc(NC(=O)NCCCN2CCN(c3ccc(F)cc3)CC2)c1 | inactive | 40.4% | 84.6% | inactive | 255 | inactive
24 | CCOc1ccccc1NC(=O)CSc1ccc2nnc(-c3cccnc3)n2n1 | inactive | 29.2% | 65.1% | inactive | 136 | inactive
25 | COc1cccc2c1c(C(=O)O)cn2CCOc1ccccc1C | inactive | 58.5% | 212% | inactive | 55.1 | inactive
26 | Cc1ccccc1NC(=O)C1CCCN1S(=O)(=O)c1cccc2cccnc12 (stereo not given) | inactive | 39.1% | 84.8% | inactive | 322 | inactive
27 | Cc1cc(C)n(C(=O)CNC(=O)c2ccc3c(c2)OCCO3)n1 | inactive | 53.2% | 61.7% | inactive | 200 | inactive
28 | CC(C)c1nc2oc3c(=O)[nH]cnc3c2c2c1CCC2 | inactive | 80% | 108% | inactive | 138 | inactive
29 | CCc1ccc(Cn2nnc(C(=O)O)c2C(=O)O)cc1 | inactive | 58.5% | 82.3% | inactive | 30.7 | inactive
30 | CCOc1ccc(Cn2c3ccc(OC)cc3c3nc4ccccc4nc32)cc1 | inactive | 114% [at 33.3 µM] | 127% [at 33.3 µM] | inactive | 242 | inactive
31 | Cc1nnc(N2CCOCC2)c2nn(-c3ccccc3)c(C)c12 | inactive | 58.1% | 71.2% | inactive | 198 | inactive
32 | CC(C)(C)C(=O)C#Cc1ccccc1 | inactive | 53.5% | 203% | inactive | 55.8 | inactive
33 | CCn1cc(C(=O)O)c(=O)c2cc(F)c(N/N=C/c3ccccc3[N+](=O)[O-])cc21 | inactive | 32.3% | 44% | inactive | 110 | inactive
34 | COc1ccc(/C=N/Nc2ncnc3sc4c(c23)CCCC4)cc1O | inactive | 30.6% | 42.8% | inactive | 112 | inactive
35 | COc1cc(/C=N/NC(=O)C(Cc2c[nH]c3ccccc23)NC(=O)OCc2ccccc2)cc([N+](=O)[O-])c1O (stereo not given) | inactive | 29.6% | 74% | inactive | 208 | inactive
36 | O=C(CSc1ccc2nnc(-c3ccncc3)n2n1)Nc1nccs1 | inactive | 30.7% | 69.4% | inactive | 174 | inactive
37 | CCc1nnc(NS(=O)(=O)c2ccc(Nc3ccc4nonc4c3[N+](=O)[O-])cc2)s1 | inactive | 26.3% | 65.4% | inactive | 147 | inactive
38 | COC(=O)c1c(N2C(=O)[C@H]3[C@@H](C2=O)[C@]2(C(=O)Nc4c2ccc(C)c4C)N2CCC[C@@H]32)sc(C)c1C | inactive | 55.3% | 71.4% | inactive | 0 | inactive
39 | CCOc1ccc(-n2c(-c3ccco3)n[nH]c2=S)cc1 | inactive | 56.1% | 112% | inactive | 107 | inactive
40 | S=C(NCCc1ccccc1)N1CCn2cccc2C1c1cccnc1 (stereo not given) | inactive | 28% | 63.3% | inactive | 227 | inactive

Row | Structure (SMILES) | outcome [1] | fluorescence, percent of control (lower = inhibition) [2] | GTP binding, percent of control [3] | outcome [4] | GTP binding signal, raw median fluorescence (lower = inhibition) (MCF (arbitrary fluorescence units)) [5] | outcome [6]
41 | COc1ccc(-c2csc(NC(=S)NC(=O)c3cccs3)n2)cc1OC | inactive | 36.6% | 78.1% | inactive | 176 | inactive
42 | Cc1cc(OCc2ccc(C(=O)O)o2)ccc1Cl | inactive | 57.7% | 85.2% | inactive | 31.8 | inactive
43 | Cc1ccccc1COc1c(C)cccc1C(=O)O | inactive | 59.9% | 209% | inactive | 56.3 | inactive
44 | CCOC(=O)N1CCN(/C=C(\C#N)c2nc3ccccc3s2)CC1 | inactive | 80.8% | 92.3% | inactive | 240 | inactive
45 | CC(SC(=S)N(C)Cc1cccs1)C(=O)O (stereo not given) | inactive | 83.3% | 79.5% | inactive | 312 | inactive
46 | COc1cc(N2CCCC2)c(OC)cc1/C=c1/sc2nc3ccccc3n2c1=O | inactive | 76% | 82% | inactive | 195 | inactive
47 | Cn1c(=O)n(Cc2ccc(F)cc2)c(=O)c2c1nc1n2CCN1Cc1ccco1 | inactive | 31.2% | 68.1% | inactive | 164 | inactive
48 | O=C(Nn1cc(C(=O)N2CCN(c3ccccc3F)CC2)c2ccccc2c1=O)c1cnccn1 | inactive | 98.6% | 156% | inactive | 197 | inactive
49 | COC(=O)c1cn(CCOc2ccccc2)c2ccccc12 | inactive | 34.2% | 83% | inactive | 225 | inactive
50 | COc1ccc2cc(C)c3nnc(SCc4cccnc4)n3c2c1 | inactive | 32.1% | 76.7% | inactive | 221 | inactive
51 | O=c1c2ccccc2nc2c3ccccc3c(NCCN3CCOCC3)nn12 | inactive | 42.6% | 52.2% | inactive | 132 | inactive
52 | COc1cc2c(cc1OC)-c1cc(NC3CCCCCCC3)nc(=O)n1CC2 | inactive | 33.3% | 68.6% | inactive | 142 | inactive
53 | Cc1cccc(COc2nc3ccccc3cc2C(=O)O)c1 | inactive | 54.8% | 213% | inactive | 52.2 | inactive
54 | O=c1[nH]c(=O)c2nnc(N/N=C\c3ccc(O)cc3)nc2[nH]1 | inactive | 32.2% | 69.1% | inactive | 147 | inactive
55 | COc1ccc(S(=O)(=O)N2CCOCC2)cc1NC(=O)COc1cccnc1[N+](=O)[O-] | inactive | 36.2% | 78.7% | inactive | 190 | inactive
56 | Oc1c(CN2CCOCC2)ccc2ccccc12 | inactive | 36.2% | 84.5% | inactive | 250 | inactive
57 | COc1ccc(C(=O)O)c(OCc2c(C)cccc2C)c1 | inactive | 59% | 208% | inactive | 55.5 | inactive
58 | CCOc1ccc(-n2nc3c(=S)[nH]nc(C)c3c2C)cc1 | inactive | 53.6% | 66.6% | inactive | 0 | inactive
59 | COc1ccccc1OCCn1cc(C(=O)O)c2cccc(C)c21 | inactive | 50.6% | 200% | inactive | 55.9 | inactive
60 | Cc1ccc(C)c(NC(=S)NNC(=O)c2cc3c(s2)CCC(C)C3)c1 (stereo not given) | inactive | 49.9% | 67.1% | inactive | 176 | inactive
